Drawing on PubChem BioAssay (NCATS), this text covers Potency for 40 molecules.

Records with an inconclusive call do not appear. Active and inactive are the calls of the source. Calls follow the shape of the dose curve; as a rule, active = well fitted cell-killing curve with a large enough effect; inconclusive = small, poorly fitted or top-dose-only effect, or effect the other way; inactive = no such curve, though single readings can be large or run the other way.

A short description of test [1]: Quantitative High-Throughput drug screen in 47 multiple myeloma cell lines against the NCATS MIPE library collection: INA6_PLB cell viability assay (AID 1918965; also: nearly all actives have a fitted effect of over 55% in size). The gist of the method: (§1)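 Relative luminescence from CellTiter-Glo served as the viability signal, referenced to DMSO-treated (100%) and cell-free medium (0%) controls. Treatment lasted 48 hours at 37C with 500 cells per well.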

Test [2] can be described thus: Quantitative High-Throughput drug screen in 47 multiple myeloma cell lines against the NCATS MIPE library collection: JJN3_DSMZ cell viability assay (AID 1918966; also: nearly all actives have a fitted effect of over 50% in size). The gist of the method: (§2)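 Myeloma cell lines, 500 cells per well, exposed to MIPE 4.0 library compounds for 48 h at 37C, 5% CO2. Viability from ATP by CellTiter-Glo luminescence; normalised to DMSO (100%) and media-only (0%) wells.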

Test [3] is described as follows: Quantitative High-Throughput drug screen in 47 multiple myeloma cell lines against the NCATS MIPE library collection: H1112_PLB cell viability assay (AID 1918967; also: nearly all actives have a fitted effect of over 30% in size). The gist of the method:
as §2

A short description of test [4]: Quantitative High-Throughput drug screen in 47 multiple myeloma cell lines against the NCATS MIPE library collection: Karpas25_ECACC cell viability assay (AID 1918968; also: nearly all actives have a fitted effect of over 35% in size). The gist of the method:
as §2

Test [5] can be described thus: Quantitative High-Throughput drug screen in 47 multiple myeloma cell lines against the NCATS MIPE library collection: KMS27_JCRB cell viability assay (AID 1918970). Also: nearly all actives have a fitted effect of over 30% in size. The gist of the method:
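KMS27_JCRB myeloma cells, 500 per well, exposed 48 h at 37 C, 5% CO2 to MIPE 4.0 compounds. Viability from ATP by CellTiter-Glo luminescence, normalized to DMSO (100%) and medium-only (0%) wells.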

Test [6] in a line: Quantitative High-Throughput drug screen in 47 multiple myeloma cell lines against the NCATS MIPE library collection: KMS12BM_JCRB cell viability assay (AID 1918971). Also: nearly all actives have a fitted effect of over 35% in size. The gist of the method:
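We plated 500 myeloma cells per well, pinned in MIPE 4.0 compounds, and incubated for 48 hours at 37C. ATP was then quantified with CellTiter-Glo, with DMSO and media-only wells defining 100% and 0%.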

The nature of test [7]: Quantitative High-Throughput drug screen in 47 multiple myeloma cell lines against the NCATS MIPE library collection: JIM1_ECACC cell viability assay (AID 1918964). The gist of the method:
as §2

Test [8] can be described thus: Quantitative High-Throughput drug screen in 47 multiple myeloma cell lines against the NCATS MIPE library collection: KMS20_JCRB cell viability assay (AID 1918973). Also: nearly all actives have a fitted effect of over 45% in size. The gist of the method: as §2
Test [9] is described as follows: Quantitative High-Throughput drug screen in 47 multiple myeloma cell lines against the NCATS MIPE library collection: KMS12PE_JCRB cell viability assay (AID 1918972). Also: nearly all actives have a fitted effect of over 30% in size. As to viability: series mostly up to about 46 µM. The gist of the method: as §1
Potency is read from the fitted curve at half-maximal effect.

With `CNCCCC12CCC(c3ccccc31)c1ccccc12`, the Potency was 16.6 µM (active) in test [1]; 20.9 µM (active) in test [2]; 26.4 µM (active) in test [3]; 23.5 µM (active) in [4]; 20.9 µM (active) in test [5]; 23.5 µM (active) in test [6].

Consider `CC1(C)O[C@H]2CC(=O)OC[C@]23[C@H]2CC[C@@]4(C)[C@H](c5ccoc5)OC(=O)[C@H]5O[C@]54[C@]2(C)C(=O)C[C@@H]13`, for which the Potency entry in test [7], in test [4], in [5], in test [6] and in test [8] was “inactive” throughout.

Consider `Nc1nnc(-c2cccc(Cl)c2Cl)c(N)n1`, for which the Potency result in test [7] and in test [5] was “inactive” in each case. In [4], the Potency is 20.9 µM (active).

With `Clc1ccccc1C(c1ccccc1)(c1ccccc1)n1ccnc1`, the Potency was 74.3 nM (active) in test [7]; 16.6 µM (active) in test [1]; 18.7 µM (active) in [4]; 16.6 µM (active) in test [6]; 7.43 µM (active) in test [9].

As for `C[C@@H]1CC(=O)NN=C1c1ccc(NN=C(C#N)C#N)cc1`, the Potency result in test [7] and in [5] was “inactive” in each case. In addition, the Potency was 18.7 µM (active) in test [1]; 20.9 µM (active) in [2]; 20.9 µM (active) in test [3]; 18.7 µM (active) in test [4]; 18.7 µM (active) in test [6].

As for `CN1CCN(C2=Nc3cc(Cl)ccc3Nc3ccccc32)CC1`, the Potency result in test [7], in test [5] and in [6] was “inactive” each time. Further, the Potency in test [4] was 26.4 µM (active).

For `Cn1c(=O)c2c(ncn2C)n(C)c1=O`, the Potency entry in test [1], in [2], in test [6] and in test [9] was “inactive” throughout.

With `Cn1ccc2cc3c(cc21)CCN3C(=O)Nc1cccnc1`, the Potency in test [1] is 14.8 µM (active); in test [3], 20.9 µM (active); in test [4] it was 20.9 µM (active); in [9] it was 20.9 µM (active).

In the case of `Cc1ccc(-c2cc(C(F)(F)F)nn2-c2ccc(S(N)(=O)=O)cc2)cc1`, in [9], the Potency is 4.18 µM (active).

Turning to `CN(C)C(=N)N=C(N)N`, the Potency entry in test [1], in test [4] and in [5] was “inactive” throughout.

Regarding `Cn1c(=O)c2[nH]cnc2n(C)c1=O`, the Potency entry in [1], in [3], in test [4], in test [5], in test [6] and in test [9] was “inactive” in each case.

With `CN1CCC(=C2c3ccccc3CC(=O)c3sccc32)CC1`, the Potency in test [1] is 8.33 µM (active); in [4], 7.43 µM (active). For the same molecule, the Potency entry in test [9] was “inactive”.

Consider `COc1ccccc1OCCNCC(O)COc1cccc2[nH]c3ccccc3c12` (stereo not drawn), for which the Potency entry in test [4] is “inactive”.

On to `O=C(C1CCCCC1)N1CC(=O)N2CCc3ccccc3C2C1` (stereo not drawn), for which the Potency result in [3], in [4] and in [5] was “inactive” in each case.

Consider `NCCS(=O)(=O)O`, for which the Potency result in test [6] is “inactive”.

Consider `CCC1(C)CC(=O)NC1=O` (stereo not drawn), for which the Potency entry in [1], in [4], in test [5] and in [9] was “inactive” in each case. Besides, the Potency in test [6] was 1.18 µM (active).

Consider `CN(C)CCC=C1c2ccccc2C=Cc2ccccc21`, for which the Potency in [2] was 18.7 µM (active); in test [4], 1.66 µM (active); in [6], 1.48 µM (active); in test [8], 14.8 µM (active). For the same molecule, the Potency entry in test [5] is “inactive”.

Consider `O=c1c(-c2ccc(O)cc2)coc2cc(O)cc(O)c12`, for which, in test [3], the Potency result was “inactive”. The Potency was 5.26 µM (active) in test [6] and 2.64 µM (active) in [9].

In the case of `COc1ccc2c(c1)c(CC(=O)O)c(C)n2C(=O)c1ccc(Cl)cc1`, the Potency in test [1] was 16.6 µM (active); in test [4], 20.9 µM (active).

With `CC(C(=O)O)c1cccc(C(=O)c2ccccc2)c1` (stereo not drawn), the Potency in test [3] is 18.7 µM (active); in [4], 13.2 µM (active). For the same molecule, the Potency result in test [9] was “inactive”.

As to `CC(C)(Oc1ccc(C2CC2(Cl)Cl)cc1)C(=O)O` (stereo not drawn), the Potency entry in [6] is “inactive”.

Take `COc1ccccc1N1CCN(CC(O)COc2cccc3ccccc23)CC1` (stereo not drawn): in [2], the Potency result is “inactive”. Further, the Potency is 16.6 µM (active) in [3] and 11.8 µM (active) in test [4].

With `CN1CCC(=C2c3ccccc3C=Cc3ccccc32)CC1`, the Potency was 11.8 µM (active) in test [1], 11.8 µM (active) in test [3], 7.43 µM (active) in test [4] and 23.5 µM (active) in [5].

`CCc1cccc2c3c([nH]c12)C(CC)(CC(=O)O)OCC3` (stereo not drawn): the Potency result in [1], in [3], in test [5] and in [9] was “inactive” each time.

Take `Fc1ccc([C@@H]2CCNC[C@H]2COc2ccc3c(c2)OCO3)cc1`: the Potency result in [4] and in [9] was “inactive” throughout. The Potency in [6] was 14.8 µM (active).

`Clc1ccc(C(c2ccccc2Cl)C(Cl)Cl)cc1` (stereo not drawn): in [3], the Potency result is “inactive”. In addition, the Potency in test [6] is 18.7 µM (active).

Turning to `CCCNCC(O)COc1ccccc1C(=O)CCc1ccccc1` (stereo not drawn), the Potency entry in test [2] and in [6] was “inactive” throughout. Moreover, the Potency in test [4] is 16.6 µM (active).

As for `Cc1cc(C(C)(C)C)c(O)c(C)c1CC1=NCCN1`, the Potency entry in [4], in [6] and in [9] was “inactive” in each case.

Regarding `CN(C)CCOC(c1ccccc1)c1ccccc1`, the figures for the Potency in [1] and in [4] were 10.5 µM (active) and 9.35 µM (active), respectively. For the same molecule, the Potency result in test [5] and in test [6] was “inactive” each time.

For the molecule `COc1cc2nc(N3CCN(C(=O)C4COc5ccccc5O4)CC3)nc(N)c2cc1OC` (stereo not drawn), the Potency in [1] is 20.9 µM (active); in test [4], 20.9 µM (active); in test [6] it was 6.62 µM (active).

On to `NC(=O)OCC(COC(N)=O)c1ccccc1`, for which the Potency entry in test [1], in [3], in test [5], in test [6] and in test [9] was “inactive” in each case.

As to `COc1cc2nc(N(C)CCCNC(=O)C3CCCO3)nc(N)c2cc1OC` (stereo not drawn), the Potency result in test [3], in [4] and in test [9] was “inactive” throughout.

For `O=C(CCCN1CCC(O)(c2ccc(Cl)cc2)CC1)c1ccc(F)cc1`, the Potency in [1] was 18.7 µM (active); in [4], 2.96 µM (active). Also, the Potency result in test [3] and in test [6] was “inactive” each time.

For the molecule `O=c1c(O)c(-c2ccc(O)c(O)c2)oc2cc(O)cc(O)c12`, the Potency in [1] is 11.8 µM (active); in test [4], 16.6 µM (active).

For `C[C@H]1c2cccc(O)c2C(O)=C2C(=O)[C@]3(O)C(O)=C(C(N)=O)C(=O)[C@@H](N(C)C)[C@@H]3[C@@H](O)[C@@H]21`, the results for the Potency in test [1] and in test [4] were 37.2 µM (active) and 16.6 µM (active), respectively. Moreover, the Potency entry in test [5] is “inactive”.

In the case of `CC(C)Cc1ccc(C(C)C(=O)O)cc1` (stereo not drawn), the Potency in [1] is 1.62 µM (active). The Potency result in [3] and in test [5] was “inactive” each time.

For the molecule `Cc1cc(C(C)(C)C)cc(C)c1CC1=NCCN1`, the Potency entry in test [4] and in [9] was “inactive” each time.

As for `COc1cc2nc(N3CCN(C(=O)c4ccco4)CC3)nc(N)c2cc1OC`, the Potency in test [1] was 8.33 µM (active); in test [4] it was 7.43 µM (active); in [5] it was 9.35 µM (active); in test [8], 8.33 µM (active).

With `C[C@](N)(Cc1ccc(O)c(O)c1)C(=O)O`, the Potency in [2] is 18.7 µM (active); in [4] it was 20.9 µM (active). The Potency result in [5] was “inactive”.

On to `CCOC(=O)Nc1ccc(NCc2ccc(F)cc2)nc1N`, for which the Potency in test [1] is 14.8 µM (active); in test [5], 18.7 µM (active). The Potency result in [3], in test [4] and in test [6] was “inactive” each time.
